Source: the supplement of paper PMC3334620
Over roughly 33,000 sequences, “E-score (-0.5 to 0.5)” has its median near -0.017; the highest 2% begin near 0.3. Many of the other results were omitted from the sample, so the highest values are more common in it than they were.

The sequences below were run against T1, Sut1 (UniProt P53032) (assay: PBM E-score (8-mer binding enrichment) (E-score (-0.5 to 0.5)); higher = stronger / more preferred TF binding). Details: protein concentration: 200 nM; construct: GST-full length.
T1 sequence: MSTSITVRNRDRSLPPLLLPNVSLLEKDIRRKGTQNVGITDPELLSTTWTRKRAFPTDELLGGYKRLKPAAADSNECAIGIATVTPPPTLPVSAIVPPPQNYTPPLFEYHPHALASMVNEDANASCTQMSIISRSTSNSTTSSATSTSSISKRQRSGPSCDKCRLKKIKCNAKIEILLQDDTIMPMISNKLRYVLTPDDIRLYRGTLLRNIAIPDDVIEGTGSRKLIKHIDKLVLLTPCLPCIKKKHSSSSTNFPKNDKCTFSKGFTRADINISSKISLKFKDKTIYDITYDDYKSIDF
Protocol: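 Universal 'all 10-mer' protein binding microarrays (Agilent AMADID 015681) probed with GST-tagged S. cerevisiae TFs (full-length or DBD) made by in vitro transcription/translation (PURExpress), about 100-200 nM. Bound TF was detected with fluorescent anti-GST. Each ungapped 8-mer (which stands for itself and its reverse complement) is scored by the PBM enrichment score (E-score), a modified Wilcoxon-Mann-Whitney statistic from -0.5 to +0.5, computed with the Universal PBM Analysis Suite. Scale: above 0.35 generally sequence-specific binding.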
In the case of CTTTTCTC, the “PBM E-score” value is reported as 0.107. In the case of TCGGACAA, the “PBM E-score” value is reported as 0.367. For ATCGCAAA, the “PBM E-score” value was 0.0837. In the case of ATTTTAGG, the “PBM E-score” value is reported as 0.113. With ACTATTTG the “PBM E-score” value was 0.252. ACGCGGAA was tested, and the “PBM E-score” value was 0.112. In the case of CGAAACAC, the “PBM E-score” value is reported as 0.0972. With TAACAGGA the “PBM E-score” value was 0.0331. With CTCCGCCA the “PBM E-score” value was 0.171. In the case of AGCTATGC, the “PBM E-score” value is reported as -0.227. In the case of TATAAATA, the “PBM E-score” value is reported as 0.343. For CTGCTATC, the “PBM E-score” value was 0.134. For AGTGTGGA, the “PBM E-score” value was 0.0491. GTAAGAAC was tested, and the “PBM E-score” value was 0.215. In the case of GTCAGGAC, the “PBM E-score” value is reported as -0.206. For CAGTCCCG, the “PBM E-score” value was -0.0578. ACAATCGG was tested, and the “PBM E-score” value was 0.259. With CAACAGTC the “PBM E-score” value was 0.0186. In the case of CGGGAGAC, the “PBM E-score” value is reported as 0.132. In the case of CCCACTAG, the “PBM E-score” value is reported as -0.248. With AGTCGGAA the “PBM E-score” value was 0.243. In the case of AATTAATA, the “PBM E-score” value is reported as 0.327. With ACACGGAT the “PBM E-score” value was 0.0295. In the case of ATTATTAG, the “PBM E-score” value is reported as 0.144. In the case of TCCGTCCA, the “PBM E-score” value is reported as 0.316. TATAATAA was tested, and the “PBM E-score” value was 0.298. With AGACGAGG the “PBM E-score” value was -0.182. For GATATACA, the “PBM E-score” value was 0.194. For CCAGCTGG, the “PBM E-score” value was -0.188. ATCTCCGC was tested, and the “PBM E-score” value was 0.399. For CTATATAG, the “PBM E-score” value was 0.0328. In the case of GGGGGTTA, the “PBM E-score” value is reported as -0.405. For CGAGTGAG, the “PBM E-score” value was 0.0764. For CCTTAGGA, the “PBM E-score” value was -0.0422. For ATTCCAAT, the “PBM E-score” value was 0.161. With CGGTGCAA the “PBM E-score” value was -0.00847. For ACTCCGCA, the “PBM E-score” value was 0.473. For ACCGGAGG, the “PBM E-score” value was 0.133. In the case of GAAACTTA, the “PBM E-score” value is reported as 0.307. ACATTTAC was tested, and the “PBM E-score” value was 0.168. With TTCATGAA the “PBM E-score” value was 0.00239. TACCGGGA was tested, and the “PBM E-score” value was 0.229. For AGCATTGA, the “PBM E-score” value was -0.0961. For GAACCGGC, the “PBM E-score” value was -0.0738. With GCCTAGGA the “PBM E-score” value was -0.122. With ACTTGCCT the “PBM E-score” value was -0.0394. GGCCGGAA was tested, and the “PBM E-score” value was 0.0761. GATTAAAC was tested, and the “PBM E-score” value was 0.114. In the case of TAAGAATA, the “PBM E-score” value is reported as -0.086. For ATGCAGCA, the “PBM E-score” value was -0.134. For AGTTTAAT, the “PBM E-score” value was 0.069. For ATGAATAA, the “PBM E-score” value was 0.146. AGAGTCTG was tested, and the “PBM E-score” value was -0.236. GACCGTAA was tested, and the “PBM E-score” value was -0.0628. GCTAGGGA was tested, and the “PBM E-score” value was -0.308. In the case of GTTAATAA, the “PBM E-score” value is reported as 0.319. In the case of AACTAGTC, the “PBM E-score” value is reported as 0.0497. For GATACGGA, the “PBM E-score” value was 0.364. For GGCTTTAC, the “PBM E-score” value was 0.113. In the case of AGGGCCCG, the “PBM E-score” value is reported as -0.184. ACCTGATC was tested, and the “PBM E-score” value was -0.177. With ACCGTGAA the “PBM E-score” value was 0.00123. With AAAACTGA the “PBM E-score” value was 0.12. With AACAGTCA the “PBM E-score” value was -0.138. For CATCGGAA, the “PBM E-score” value was 0.269. For CGTCCTTA, the “PBM E-score” value was -0.176. In the case of AAATGATC, the “PBM E-score” value is reported as 0.105. In the case of CTGCGGAC, the “PBM E-score” value is reported as 0.165. GAGCCGGA was tested, and the “PBM E-score” value was 0.254. For AACCTTTG, the “PBM E-score” value was 0.0541. With AATATTAT the “PBM E-score” value was 0.319. In the case of AGCCCGGA, the “PBM E-score” value is reported as 0.341. With AGAGCGCA the “PBM E-score” value was -0.306. In the case of AAATATGC, the “PBM E-score” value is reported as 0.054. CATTGCTC was tested, and the “PBM E-score” value was 0.1. In the case of GCTCCGAC, the “PBM E-score” value is reported as 0.267. With CAGACTCC the “PBM E-score” value was 0.0916. ACTGTGTA was tested, and the “PBM E-score” value was 0.0481. With GCTAAAAA the “PBM E-score” value was -0.0323. TATGATAA was tested, and the “PBM E-score” value was 0.233. For ACTCGAGT, the “PBM E-score” value was 0.0517. With TAAAAACA the “PBM E-score” value was 0.188. ATGAGTCA was tested, and the “PBM E-score” value was -0.0351. CGGAGCAC was tested, and the “PBM E-score” value was 0.175. For CGGTCAAG, the “PBM E-score” value was -0.09. ACTCCCGG was tested, and the “PBM E-score” value was 0.174. ACAGTGTC was tested, and the “PBM E-score” value was -0.114. For CATCGAAC, the “PBM E-score” value was -0.0517. For AATAGAGC, the “PBM E-score” value was 0.0828. In the case of CCCAGCTC, the “PBM E-score” value is reported as 0.03. For CAATATAA, the “PBM E-score” value was 0.308. With CGGTTTAC the “PBM E-score” value was 0.00822. For AATACGGA, the “PBM E-score” value was 0.286. For AGCTCCAC, the “PBM E-score” value was -0.0851. For ATGTAATA, the “PBM E-score” value was 0.307. TAAGATCA was tested, and the “PBM E-score” value was 0.0673. AATCCATA was tested, and the “PBM E-score” value was 0.108. For TACCCCGA, the “PBM E-score” value was 0.324. ATTGAATC was tested, and the “PBM E-score” value was 0.00919. CTTATGTA was tested, and the “PBM E-score” value was 0.16. CTCTCAGA was tested, and the “PBM E-score” value was -0.139. CATGAGAA was tested, and the “PBM E-score” value was 0.0161. CGGAGCTA was tested, and the “PBM E-score” value was 0.385. With AGCCGGAG the “PBM E-score” value was 0.371. In the case of CCCAAACC, the “PBM E-score” value is reported as -0.0698. With ACGCGGAC the “PBM E-score” value was 0.302. TGGGTTAA was tested, and the “PBM E-score” value was -0.0031. CGCTCAGC was tested, and the “PBM E-score” value was -0.105. GGACGGCA was tested, and the “PBM E-score” value was -0.0542. With AATAATTA the “PBM E-score” value was 0.329. In the case of TGTTTTAA, the “PBM E-score” value is reported as 0.253. GAGCTATC was tested, and the “PBM E-score” value was -0.0645. For CCGATAAC, the “PBM E-score” value was 0.18. GAAACAAA was tested, and the “PBM E-score” value was 0.321. TACTCGGA was tested, and the “PBM E-score” value was 0.324. In the case of AGGACATC, the “PBM E-score” value is reported as 0.0505. With GACAACGC the “PBM E-score” value was -0.0716. For CCGGAGCC, the “PBM E-score” value was 0.396. With GATAAATC the “PBM E-score” value was 0.26. For GGAAATTA, the “PBM E-score” value was 0.286. With ATCCGTCA the “PBM E-score” value was 0.0376. For GATTCCCA, the “PBM E-score” value was -0.188. With ACGGAGAA the “PBM E-score” value was 0.362. With CCCGAGAA the “PBM E-score” value was 0.157. With CACCGGAG the “PBM E-score” value was 0.437. With TAATCGGA the “PBM E-score” value was 0.308. For CTAGGCCA, the “PBM E-score” value was -0.145. For ACATACTG, the “PBM E-score” value was 0.0299. With ACCCCCGG the “PBM E-score” value was -0.0829. For AAATATCA, the “PBM E-score” value was 0.161. ATATCGGG was tested, and the “PBM E-score” value was -0.0571. GAATATGA was tested, and the “PBM E-score” value was 0.0941. In the case of AGGTCTAT, the “PBM E-score” value is reported as -0.0267. GGGTCCGA was tested, and the “PBM E-score” value was 0.295. GACACCGC was tested, and the “PBM E-score” value was -0.0517. In the case of AGGTCTTC, the “PBM E-score” value is reported as -0.256. In the case of CAGTACGA, the “PBM E-score” value is reported as -0.0772. CGTCCGGC was tested, and the “PBM E-score” value was -0.0125. In the case of CTCCGTAA, the “PBM E-score” value is reported as 0.328. With GGGAGACC the “PBM E-score” value was -0.235. CGCCGGAC was tested, and the “PBM E-score” value was 0.275. ATTACTTA was tested, and the “PBM E-score” value was 0.327. CTCCTAAG was tested, and the “PBM E-score” value was -0.111. In the case of AATCGGCA, the “PBM E-score” value is reported as 0.107. In the case of AGTCCTAT, the “PBM E-score” value is reported as 0.0983. In the case of AATTTAAG, the “PBM E-score” value is reported as 0.218. In the case of CCCTGGTA, the “PBM E-score” value is reported as -0.336. In the case of ATATTATC, the “PBM E-score” value is reported as 0.223. With AACGGAGA the “PBM E-score” value was 0.359. AACGGAGG was tested, and the “PBM E-score” value was -0.0314. In the case of ACCAACCC, the “PBM E-score” value is reported as -0.212. In the case of CGTTTATC, the “PBM E-score” value is reported as 0.171. In the case of GACGCCGC, the “PBM E-score” value is reported as -0.221. AAGAAAAG was tested, and the “PBM E-score” value was 0.116. CTAGATGA was tested, and the “PBM E-score” value was -0.0501. With CGTAGCAG the “PBM E-score” value was -0.128. In the case of ATCGGAAG, the “PBM E-score” value is reported as 0.253. With CCGGAAGG the “PBM E-score” value was 0.169. With AGAGTCCG the “PBM E-score” value was 0.449. In the case of TCCGTAGA, the “PBM E-score” value is reported as 0.361. ATGCTAGA was tested, and the “PBM E-score” value was 0.0093. In the case of CGACTTCA, the “PBM E-score” value is reported as 0.136. For ATATATAA, the “PBM E-score” value was 0.351. For TAGTCGCA, the “PBM E-score” value was -0.0489. With GTAATTTA the “PBM E-score” value was 0.221. With CTGACATC the “PBM E-score” value was 0.0186. AAAGCCCG was tested, and the “PBM E-score” value was 0.208. With GCAACGCC the “PBM E-score” value was -0.114. For AAGGCCAG, the “PBM E-score” value was -0.00339. GCGCGGAC was tested, and the “PBM E-score” value was 0.218. For ACCAGCTG, the “PBM E-score” value was -0.203. In the case of CTGATTTC, the “PBM E-score” value is reported as 0.0415.
